# Most compounds without a hit are left out; they make up all but 6.9% or so of the library.
# M1 agonist = agonists of M1 muscarinic receptor; CHO-M1 cells, Fluo-4 calcium fluorescence, agonist mode; stronger effect = higher value; B-score at 10 µM; 3% of 64,000 active; AID 626;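 active means fluorescence rise, raw or as B-score row- and column-corrected plate score, outside the 99.7% band of its plate's samples, either direction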
# FXIIa mix inh = inhibitors of human coagulation factor XIIa, pooled mixtures | P00748 | purified FXIIa, fluorogenic substrate | inhibition, % at 5 µM | 0.2% of 62,000 active | AID 684
# HER2 expr 66K = lowers expression of human Her2 kinase | P04626 | SKBR-3 HER2 protein level, AlphaScreen, 18-24 h; stronger effect = lower value | HER2 level % of control, % at 10 µM | 0.69% of 65,000 active;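 active means HER2 level under 5% of the carrier-only control; inconclusive means no clear call, values can overlap the other calls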
# JNK3 blocker = inhibitors of human JNK3 kinase; P53779; purified JNK3 kinase activity, HTS; inhibition, % at 8 µM; 0.61% of 60,000 active; AID 746; in the data active means inhibition above about 17%
# M1 antagonist = antagonists of rat M1 muscarinic receptor. P08482. CHO-M1 cells, Fluo-4 calcium, ACh EC80 antagonist mode; stronger effect = lower value. B-score at 10 µM. 3.4% of 64,000 active;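 active means calcium fluorescence response, raw or row-and-column corrected B-score, differing from the plate sample mean either way at a set confidence level, mostly lower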
# FXIa mix inh = blocks human factor XIa in pooled compound mixtures | P03951 | purified FXIa, fluorogenic substrate | inhibition, % at 5 µM | 0.19% of 62,000 active | AID 680;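 further: each value is inhibition by a whole ten-compound pool holding the compound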
# Target sequence (P03951 19-387 limits assumed): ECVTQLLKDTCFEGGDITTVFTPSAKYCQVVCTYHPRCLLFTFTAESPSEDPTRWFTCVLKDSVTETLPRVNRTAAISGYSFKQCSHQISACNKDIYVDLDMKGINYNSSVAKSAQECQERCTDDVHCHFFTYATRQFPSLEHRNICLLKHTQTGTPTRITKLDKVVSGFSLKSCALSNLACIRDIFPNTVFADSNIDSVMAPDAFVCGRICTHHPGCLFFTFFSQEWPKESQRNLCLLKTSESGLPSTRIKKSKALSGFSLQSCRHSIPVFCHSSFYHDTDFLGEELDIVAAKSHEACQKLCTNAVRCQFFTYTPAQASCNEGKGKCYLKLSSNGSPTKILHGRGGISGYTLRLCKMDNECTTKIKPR
# Target sequence (P03951 388-625 limits assumed): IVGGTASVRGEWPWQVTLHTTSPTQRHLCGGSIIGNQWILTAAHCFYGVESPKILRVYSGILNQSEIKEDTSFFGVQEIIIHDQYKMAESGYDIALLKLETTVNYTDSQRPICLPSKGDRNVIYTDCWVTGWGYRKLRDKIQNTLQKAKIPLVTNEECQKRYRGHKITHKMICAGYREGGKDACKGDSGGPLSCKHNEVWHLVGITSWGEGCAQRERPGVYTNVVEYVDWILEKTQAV
# M1 ag confirm = confirmation of rat M1 muscarinic receptor agonists; shares compounds with M1 agonist; fluorescence change (max-min) at 10 µM; 19% of 1,700 active; AID 1488; CHO-M1 cells, Fluo-4 calcium fluorescence, agonist mode; actives lie on both sides;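 active means fluorescence change differs from the solvent-only DMSO control mean at a set confidence level in both duplicate runs; inconclusive means differs from solvent-only control mean in just one of two runs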;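 further: an EC20 dose of acetylcholine follows compound addition during the same imaging run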
# M4 agonist ctr = counter-screen for M1 agonists: activity at rat M4 receptor. shares compounds with M1 agonist. CHO M4/Gqi5 cells, Fluo-4 calcium fluorescence, agonist mode; actives lie on both sides. fluorescence change (max-min) at 10 µM. 9% of 1,700 active;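 active means fluorescence change differing from the plate's solvent-only control wells at 99.7% confidence in both duplicates, whether higher or lower; inconclusive means differs from solvent controls in only one of two duplicates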
# Numbers stand for hits; . = inactive; ? = inconclusive; / = no result given. Unless noted, no stated cut-off is given here; in the data, active means inhibition above about 20% (passing the limit was not always enough); inactive means the rest.
SMILES,M1 agonist,FXIIa mix inh,HER2 expr 66K,JNK3 blocker,M1 antagonist,FXIa mix inh,M1 ag confirm,M4 agonist ctr
COCCn1c(N)c(C(=O)OCc2ccccc2)c2nc3ccccc3nc21,.,.,.,.,.,.,/,/
NC(=O)C1CCCN(S(=O)(=O)c2ccc(Br)cc2)C1 (stereo not given),.,.,.,.,.,.,/,/
CCOC(=O)c1ccc(NS(=O)(=O)c2cnc[nH]2)cc1,.,.,.,.,.,.,/,/
COc1ccc(NC(=O)C2CCCN2C(=O)OCc2ccccc2)c(OC)c1 (stereo not given),.,/,.,.,.,/,/,/
Cc1cccc2cc3c(N)c(C(=O)N4CCOCC4)sc3nc12,6.99,/,.,.,.,/,?,.
CCOC(=O)Nc1ccc2c(c1)N(C(=O)N(CC)CC)c1ccccc1CC2,.,.,/,/,.,.,/,/
Cc1ccc2nc(CCc3nc4ccc(C)cc4o3)oc2c1,.,.,.,.,.,.,/,/
CCOC(=O)c1cn(-c2ccccc2)nc1-c1ccncc1,2.2,.,.,.,.,.,?,?
Clc1ccc(OCCCn2cncn2)cc1Cl,.,.,.,.,.,.,/,/
Clc1ccc(-c2nn3c(Cn4cnc5ccccc54)nnc3s2)c(Cl)c1,.,.,.,.,.,.,/,/
CCOC(=O)c1cc(C)n(-c2ccc(OC)c(OC)c2)c1C,.,/,.,.,.,/,/,/
O=C(CSCc1c(F)cccc1Cl)NCc1ccco1,1.49,.,.,.,.,.,.,.
CCC(=O)N(CC)c1nc(-c2ccc(OC)cc2)cs1,46,.,.,.,.,.,?,-75
COc1ccc(CCNC(=O)CSc2nnc(CNc3ccc(Cl)cc3)o2)cc1OC,-2.2,.,.,.,.,.,.,.
CN1CCN(c2ncnc3c2sc2nc(N4CCCC4)c4c(c23)CC(C)(C)OC4)CC1,.,.,.,/,.,.,/,/
CCOc1cc2[nH]c(=S)n(CCCN3CCOCC3)c(=O)c2cc1OCC,.,.,.,/,.,.,/,/
Cn1c(=O)cc(SCC(=O)Nc2cccnc2)c2ccccc21,2.7,.,.,.,.,.,.,.
CCCCOc1ccc(C(=O)Nc2ccc(N3CCN(C(C)=O)CC3)cc2)cc1,.,.,.,.,.,.,/,/
CN(C)CCNC(=O)c1ccc(CS(=O)(=O)c2ccc(Br)cc2)o1,.,.,.,.,.,.,/,/
COCc1[nH]nc2c1C(c1ccc(OC)cc1)C(C#N)=C(N)O2 (stereo not given),.,/,.,.,.,/,/,/
O=C(COC(=O)CCc1c[nH]c(=O)[nH]1)Nc1cccc(Cl)c1,5.2,.,.,.,.,.,.,.
CCN(C(=O)c1ccc(C(C)(C)C)cc1)c1nnc(Cn2nnc3ccccc32)s1,3.19,.,.,.,.,.,?,.
Nc1nc2sc3c(c2cc1C(=O)N1CCOCC1)CCCC3,.,.,.,.,.,.,/,/
Brc1ccc(C2Nc3cccc4cccc(c34)N2)o1,.,.,.,.,.,.,/,/
CCOC(=O)CSc1nnc(CNc2ccc(Cl)cc2)n1-c1ccccc1,.,.,.,.,.,.,/,/
SMILES,M1 agonist,FXIIa mix inh,HER2 expr 66K,JNK3 blocker,M1 antagonist,FXIa mix inh,M1 ag confirm,M4 agonist ctr
Cc1c(NC(=O)c2ccc(COc3ccc4ccccc4c3)o2)c(=O)n(-c2ccccc2)n1C,-2.82,.,.,.,.,.,.,.
O=C(COc1ccccc1)Nc1nnc(-c2ccc(Cl)s2)o1,.,.,.,.,.,.,/,/
COC(=O)CCSCC(=O)Nc1nnc(C)s1,.,.,.,.,.,.,/,/
COc1ccc(C2C(C(=O)NC(C)C)c3ccccc3C(=O)N2C)cc1OC (stereo not given),3.4,.,.,/,.,.,.,.
N#C/C(C(=O)NCc1ccco1)=C1/SC(Cc2ccc(F)cc2)C(=O)N1c1ccccc1 (stereo not given),2.4,.,.,.,.,26.1,.,?
CCn1cc(C(=O)NCc2ccccn2)c(=O)c2cc(S(=O)(=O)N3CCCCC3)ccc21,11,.,.,.,.,.,73,.
COc1cccc(C2=CC(c3ccc(N(C)C)cc3)n3ncnc3N2)c1 (stereo not given),2.2,.,.,.,.,.,.,.
O=C(O)c1ccc(CSCc2ccccc2F)o1,6.8,.,.,.,.,.,.,.
O=c1c2ccccc2c(/C=N/n2cnnc2)c(O)n1-c1ccccc1F,55,.,.,.,.,.,350,698
CCN=C(Nc1cccc(F)c1)SC1CC(=O)N(c2ccc(OC)cc2)C1=O (stereo not given),4.84,.,.,.,.,.,.,.
COc1ccc(-c2nnc3ccc(SCC(=O)N4CCCCC4)nn23)cc1OC,-3.5,.,.,.,.,.,.,.
O=C(NCc1ccccc1)N(Cc1nc2ccccc2c(=O)[nH]1)C1CCCC1,4.2,.,.,.,.,.,.,.
CCOC(=O)Cc1cnc(NC(=O)NC(C(=O)OCC)(c2ccccc2)C(F)(F)F)s1 (stereo not given),.,.,.,.,.,.,/,/
CN(C)c1ccc(/C=C/C(O)=C2/C(=O)N(C)C3(C)CC2c2ccccc2O3)cc1 (stereo not given),28,.,.,.,.,.,232,229
CCCCn1c(SCC(=O)Nc2ccc3c(c2)OCO3)nc2c1c(=O)n(C)c(=O)n2C,.,.,.,.,.,.,/,/
CCSc1nncn1/N=C/c1ccc(OC)c(OC)c1,.,.,.,.,.,.,/,/
O=C(CSCc1cnn(-c2ccccc2)c1-n1cccc1)NCC1CCCO1 (stereo not given),.,.,.,/,.,.,/,/
O=C(O)c1ccccc1NCN1C(=O)C2CC=C(Cl)CC2C1=O (stereo not given),-2.19,.,-22.0,.,.,.,-25.6,?
Nn1c(Nc2ccccc2)nc2ccccc2c1=O,.,.,.,.,.,.,/,/
CCOC(=O)c1c(-c2ccc(C)o2)csc1NC(=O)CN1CCN(CC)CC1,.,.,.,.,.,.,/,/
Cc1sc2ncnc(N3CCN(c4ncccn4)CC3)c2c1C,1.97,.,.,.,.,.,.,.
O=C1c2ccccc2-c2onc3ccc(NCc4ccco4)c1c23,183,/,.,33,.,/,624,1149
COc1ccc(F)cc1CN1CCN(c2cc(C)nc3c4c(C)cc(C)nc4nn23)CC1,3.53,.,.,.,.,.,?,.
CCOC(=O)c1c(NC(=O)CN2CCOCC2)sc2c1CC(C)(C)OC2,.,/,.,.,.,/,/,/
CSc1ccc(C2C(C#N)=C(N)Oc3c2ccc(=O)c2c(C)oc(C)c32)cc1 (stereo not given),7.2,.,.,.,.,.,.,.

# Assay outcomes deposited in PubChem BioAssay by several laboratories.
